Compound activity from PubChem.
Sampled rows, rich in hits. Any-hit rate of the full collection: about 2.7%.
HIF-2a inh: inhibitors of HIF-2a; 786-0 RCC cells HIF-2a reporter, luciferase luminescence, overnight; 0.72% of 360,000 active; inhibition, % at 18.8 µM;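 active = inhibition of the luminescence signal of 40% or more relative to plate controls, in a single-dose primary screen at 18.75 µM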
Peg3 promoter: inhibitors of Peg3 promoter; HeLa PEG-Prom luciferase reporter, luminescence, overnight; inhibition, % at 20 µM; 1.7% of 360,000 active;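 active = inhibition of at least 50% at 20 µM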
MITF TRPM1 inh: reduces MITF-dependent TRPM1 promoter luciferase signal. SK-MEL-5 TRPM1 promoter luciferase, 24 h. 0.83% of 330,000 active. inhibition, % at 12.5 µM. AID 488899;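 active = mean inhibition across replicates of 60% or more, whatever share of single replicates reaches that level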
KKLEB tox: CF airway cell cytotoxicity counter-screen | KKLEB CF airway cells viability, ATPlite luminescence, overnight; stronger effect = lower value; cells stimulated with P. aeruginosa culture filtrate | activity change (cytotoxicity), % at 5 µM | 0.36% of 360,000 active;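 active = corrected activity change at or below -50% at 5 µM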
Shn3 3UTR inh: Schnurri-3 reporter inhibition in Clone20 osteoblasts. Clone20 osteoblast Shn3 3'UTR firefly luciferase, 24 h. inhibition, % at 12.5 µM. 0.52% of 360,000 active. AID 588674;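 active = mean inhibition of at least 75% with every replicate also reaching 75%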;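 note: 0% = median of neutral control wells and 100% = pilot-screen positive control compound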
CF NFkB block: blocks PAF-induced NF-kB reporter in cystic fibrosis cells; KKLEB NF-kB-GFP reporter, GFP fluorescence overnight; inhibition, % at 5 µM; 0.86% of 360,000 active;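 active = at least 50% inhibition at 5 µM, scaled per plate between neutral and stimulator controls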;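 note: PAF is a Pseudomonas aeruginosa culture filtrate used as stimulus; plate controls were PAF-stimulated DMSO wells for no effect and unstimulated DMSO wells for full effect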
Numbers without * were called inactive; ? = inconclusive; . = no result shown.

SMILES	HIF-2a inh	Peg3 promoter	MITF TRPM1 inh	KKLEB tox	Shn3 3UTR inh	CF NFkB block
C[C@]12C[C@H](O)[C@@H](O)CC1=CCC1C2CC[C@@]2(C)C1CC[C@@H]2O (some centres undefined)	-2	2	12	-15	8	3
CCC(C)NC(=O)CCC(=O)OC1O[C@H]2OC3(C)CC[C@H]4[C@H](C)CCC(C1C)C24OO3 (some centres undefined)	17	34	30	-10	67	22
CC(C)n1c(O)c(C2c3cc(Cl)ccc3Oc3[nH]c(=O)n(C(C)C)c(=O)c32)c(=O)[nH]c1=O (centres undefined)	94*	115*	102*	1	79	91*
Cc1ccc(S(=O)(=O)N(C)C)cc1NC(=O)C(C)[N+]12CCN(CC1)CC2 (centres undefined)	11	11	-3	5	-8	-6
Cc1ccc2[nH]c(C)c(CCNCc3ccco3)c2c1	10	-8	-2	5	8	-27
C/C1=C\[C@@H](C)C/C=C/[C@H]2[C@@H]3O[C@]3(C)[C@@H](C)[C@H]3[C@H](Cc4c[nH]c5ccccc45)NC(=O)[C@]32C(=O)/C=C/C(=O)[C@@H]1O	76*	98*	.	-53*	88*	73*
c1ccc(C2(N3CCCCC3)CCCCC2)cc1	-3	1	-3	21	7	-13
CCn1nc(-c2cccs2)nc2c(=O)n(C)c(=O)nc1-2	80*	118*	100*	-89*	97*	98*
CC(=O)O[C@@H]1/C=C/[C@](C)(O)C[C@@H](C)C/C=C/[C@H]2[C@H](O)[C@@](C)(O)[C@@H](C)[C@H]3[C@H](Cc4ccccc4)NC(=O)[C@@]312	-1	9	.	6	9	-7
Cn1c(NN=O)nc2ccccc21	-129	-5	42	9	90*	-7
NC(=O)c1ccc(N)nc1	3	8	16	-91*	72	78*
C[C@]12CCC3C(CCC4=CC(O)CC[C@@]43/C=N/O)C1(O)CCC2C1=CC(=O)OC1 (some centres undefined)	31	105*	86*	-62*	14	81*
O=C(c1c[nH]c2ccc(S(=O)(=O)N3CCC4(CC3)OCCO4)cc2c1=O)N1CCC2(CC1)OCCO2	18	12	-1	3	0	13
CN(C)c1ccc(/C=C/C=C/c2sc3ccccc3[n+]2C)cc1	0	29	63*	-9	.	22
COC(=O)C1=C(c2cccc(Cl)c2)C[C@@H]2CC[C@H]1N2C(=O)N1CCCC1	18	-1	-1	-2	2	-6
C[N+](C)(C)CC#CCOC(=O)Nc1cccc(Cl)c1	-3	84*	0	17	-3	-2
O=C1NC(=O)N(Cc2ccccc2)C(=O)/C1=C\c1ccco1	17	17	35	-1	24	47
CCOc1cccc(CNCCc2c(C)[nH]c3ccc(OC(F)(F)F)cc23)c1O	6	107*	98*	-29	?	24
CCNC(=S)NCCC1=c2ccccc2=N/C1=C\c1c(O)n(C)c(=O)n(C)c1=O	25	14	41	-2	8	1
CCn1c(O)c(C=Nc2ccc(N3CCOCC3)c(Br)c2)c(=O)n(CC)c1=S	15	4	37	-4	5	44
Cc1cc(O)c2c(c1)C(=O)C13C(=C2O)C(=O)[C@H]2[C@@H](O)[C@@H]1[C@H]1[C@H](O)[C@@H]3C(=O)C3=C(O)c4c(O)cc(C)cc4C(=O)C312 (some centres undefined)	-18	19	35	-14	58	79*
CC1NC(=O)NC(=O)C1Br (centres undefined)	6	5	-6	-2	-8	-2
Clc1ccc(C[n+]2c(-c3ccccc3)cc(-c3ccccc3)cc2-c2ccccc2)cc1	13	88*	92*	-32	77	43
N=c1c2c(n(Cc3ccc(Cl)cc3Cl)c3c1CCC3)CCCC2	11	28	53	7	86*	-7
CN(C)CCN(C(=O)COc1ccc(Cl)cc1)c1nc2cc3c(cc2s1)OCO3	-45	-74	-9	-6	-30	-7
SMILES	HIF-2a inh	Peg3 promoter	MITF TRPM1 inh	KKLEB tox	Shn3 3UTR inh	CF NFkB block
O=[N+]([O-])c1ccc(NC2CCCC2)c2ccncc12	21	26	-1	-7	21	28
COc1cccc(C(c2nnnn2-c2ccc3c(c2)OCCO3)N2CCC(n3c(=O)[nH]c4ccccc43)CC2)c1OC (centres undefined)	-45	49	.	-90*	87*	85*
COc1ccccc1C=C1C(=O)NC(=S)NC1=O	3	-2	5	14	11	-26
O=C(CCC(=O)N1CC2C[C@@H](C1)Cn1c2cccc1=O)NCCc1ccccc1F	-8	10	5	-2	5	24
NC(Cc1ccccc1)c1csc(Nc2ccccn2)n1 (centres undefined)	-132	-169	.	7	-3	-8
Cc1ccc2c(c1)cc1c(=O)n(CC(=O)N3CCC4(CC3)OCCO4)nc(C)n12	-6	-3	4	18	16	-8
S=C=Nc1cccc(C2(N3CCCCC3)CCCCC2)c1	-15	64*	75*	-5	-4	4
Cn1c(O)c(C(=Nc2ccc(F)cc2)c2ccccc2Cl)c(=O)n(C)c1=O	13	0	-4	19	2	-3
COc1cccc(C(c2nnnn2Cc2ccccc2)N2CCC(n3c(=O)[nH]c4ccccc43)CC2)c1OC (centres undefined)	-7	73*	.	-75*	-2	87*
CCCCn1c(O)c(C(=O)/C=C/c2c[nH]c3ccccc23)c(=O)[nH]c1=O	14	-6	10	4	-5	-79
O=C1C=C(N2CC2)c2ccccc2C1=O	18	17	.	1	-4	60*
CCCCn1c(O)c(C(C)=Nc2ccc3c(c2)CCC3)c(=O)[nH]c1=O	8	6	-4	-6	14	15
CC(=O)OC1CC(OC2C(O)CC(OC3C(O)CC(OC4CCC5(C)C(CCC6C5CCC5(C)C(C7=CC(=O)OC7)CCC65O)C4)OC3C)OC2C)OC(C)C1OC1OC(CO)C(O)C(O)C1O (centres undefined)	82*	107*	80*	-58*	1	82*
CC(=O)O[C@@H]1/C=C/[C@](C)(O)C[C@@H](C)C/C=C/[C@H]2[C@@H]3O[C@]3(C)[C@@H](C)[C@H]3[C@H](Cc4ccccc4)NC(=O)[C@@]312	-43	39	.	-53*	60	55*
CC(OC(=O)c1cn(C)c2ccccc12)C(=O)N1CCCC1 (centres undefined)	14	8	-5	18	-9	-21
CCOc1ccc(NC2=NCCCS2)cc1	-6	-23	-6	4	4	-5
CCn1nc(/C=C/c2ccccc2)nc2c(=O)n(C)c(=O)nc1-2	-20	94*	104*	-22	98*	76*
O=C(c1ccc(Cl)cc1)C1CCCN(Cc2cccc3ncccc23)C1 (centres undefined)	11	2	16	-12	86*	4
COc1ccc2c(c1)/C(=C/c1cnc[nH]1)C(=O)N2	-102	100*	35	-21	-10	54*
